The record followed here is PubChem BioAssay.

Calls of active or inactive are those of the source. Unless noted, how the calls were made is not given here.

A short description of test [1]: reduced mouse 2C T cell binding to pMHC/ICAM-1 vesicles – MLPCN validation set, flow cytometry, LFA-1/ICAM-1 modulator project, pilot screen (AID 2523;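 active means response below a set limit, under 55% cells CD8-positive and vesicle-bound, and CD8 cells' 90th-percentile brightness under 279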;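 on vesicle binding response: mean PE anti-B7-1 fluorescence of CD8+ cells relative to row control; 100% = QL9-loaded vesicles with DMSO vehicle in the same plate row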). The settings on record: 2C mouse CD8+ T cells, at 7 µM, stronger effect = lower value; double positive events: measured here: CD8+/vesicle+ event percentage.
Test [2] has as its target Integrin beta-1 (Homo sapiens) + Integrin alpha-4 (Homo sapiens) (UniProt P13612+P05556). The test can be described thus: alpha4beta1 integrin LIBS antibody binding reduction – U937 cells, HUTS-21 mAb, flow cytometry, validation set, VLA-4 allosteric modulator project, pilot screen (AID 2674;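 active means inhibition above 50%, about 3 SD of the validation set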;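 further: antibody binding induced by the VLA-4 ligand LDV present at three times its Kd; 0% = LDV ligand with antibody and no compound and 100% = antibody without LDV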). The settings on record: HUTS-21 LIBS mAb binding, at 6.7 µM, stronger effect = higher value. (Flow cytometry measures light scatter and fluorescence of single cells or particles in a stream.)

Test [3] can be described thus: calorie-restriction mimetic ROS inhibitors, yeast – validation compound set, pilot screen (AID 2706;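 active means superoxide response below 65% of plate, a cut near 3 SD across the whole screen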;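 further: yeast exposed to compound for one week at 30 degrees C before staining; 100% = mean of all compound wells on the same plate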). The settings on record: S. cerevisiae aging, superoxide DHE fluorescence; at 10 µM; stronger effect = lower value.
Test [4] concerns the target Beta-adrenergic receptor kinase 1 (Homo sapiens) (UniProt P25098). The test can be described thus: GRK2 binders displacing RNA aptamer, biochemical, validation, human GRK2, bead flow cytometry (AID 488806;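 active means aptamer binding inhibition above 30%, about 3 SD of noise from non-fluorescent compounds; inactive means inhibition at or below 30%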). To be noted: bead-bound GRK2, FAM-aptamer displacement, at 10 µM, stronger effect = higher value.
Test [5] addresses Beta-2 adrenergic receptor (Homo sapiens) (UniProt P07550). The experiment in a line: agonist-induced loss of surface beta2AR – cell-based, FAP fluorogen, flow cytometry, validation set, pilot screen (AID 504459;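 active means percent response above 42, roughly 3 SD of non-fluorescent test compounds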;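 further: agonist-driven loss of surface beta2AR via internalization measured by FAP dye flow cytometry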). To be noted: Am2.2-beta2AR cells, at 10 µM, stronger effect = higher value.
In test [6] the target is AP-2 complex subunit beta (Homo sapiens) (UniProt P63010). The experiment in a line: beta-arrestin/AP2 interaction blockers – biochemical, validation set, GST-AP2 beads, flow cytometry, pilot screen (AID 504541;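 active means inhibition above 54%, about 3 SD of non-fluorescent compounds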;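 further: AP2 carries R879A mutation and is captured from E. coli lysate; bead-bound FITC arrestin peptide fluorescence measuring arrestin peptide binding to AP2; 0% = DMSO wells and 100% = excess unlabeled arrestin peptide control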). The settings on record: FITC arrestin peptide, at 10 µM, stronger effect = higher value.
Sequence of AP-2 complex subunit beta (Homo sapiens) (P63010 whole entry, looked up, one chain of several): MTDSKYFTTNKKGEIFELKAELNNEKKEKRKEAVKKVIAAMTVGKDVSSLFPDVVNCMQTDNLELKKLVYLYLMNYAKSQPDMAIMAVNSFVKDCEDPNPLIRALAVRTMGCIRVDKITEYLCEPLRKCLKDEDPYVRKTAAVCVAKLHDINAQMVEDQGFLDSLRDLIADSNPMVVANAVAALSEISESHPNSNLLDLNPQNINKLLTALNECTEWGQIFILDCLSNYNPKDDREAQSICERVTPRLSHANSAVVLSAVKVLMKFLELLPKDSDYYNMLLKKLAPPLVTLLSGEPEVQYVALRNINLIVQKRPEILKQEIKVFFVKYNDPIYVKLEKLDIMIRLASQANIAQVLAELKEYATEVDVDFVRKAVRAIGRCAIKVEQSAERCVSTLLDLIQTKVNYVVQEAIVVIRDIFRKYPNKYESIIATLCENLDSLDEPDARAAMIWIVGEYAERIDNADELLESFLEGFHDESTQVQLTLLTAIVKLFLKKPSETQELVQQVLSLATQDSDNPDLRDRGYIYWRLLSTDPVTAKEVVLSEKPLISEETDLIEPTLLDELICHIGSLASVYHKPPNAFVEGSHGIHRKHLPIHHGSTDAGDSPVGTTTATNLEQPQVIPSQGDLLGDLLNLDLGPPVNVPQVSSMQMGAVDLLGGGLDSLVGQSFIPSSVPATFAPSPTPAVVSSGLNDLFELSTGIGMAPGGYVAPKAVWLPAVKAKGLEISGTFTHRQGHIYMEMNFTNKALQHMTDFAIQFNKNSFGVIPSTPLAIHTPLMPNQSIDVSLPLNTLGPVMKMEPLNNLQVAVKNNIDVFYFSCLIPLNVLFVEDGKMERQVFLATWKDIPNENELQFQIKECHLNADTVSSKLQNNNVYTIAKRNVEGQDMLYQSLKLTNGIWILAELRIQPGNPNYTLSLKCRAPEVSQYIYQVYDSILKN
Test [7] can be described thus: cytosolic pH regulators acting via V-ATPase – S. cerevisiae, pHLuorin, HTS validation (AID 504600; in the data active means response above about 15%;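 further: plate controls were DMSO for no effect and reference compound for full effect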). The settings on record: V-ATPase proton transport, at 10 µM, stronger effect = higher value.
The subject of test [8] is anti-desmoglein-3 scFv antibody binding to human DSG3. The test can be described thus: blockers of pathogenic pemphigus antibody–desmoglein-3 binding – biochemical, validation compound set, bead-based, flow cytometry, pilot screen (AID 588368;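 active means binding below the plate cutoff, the plate median minus 3 SD, with a reading above zero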;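 further: signal is the median channel fluorescence of bead-bound GFP antibody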). The settings on record: Protein G beads, DSG3-Fc, scFv-GFP binding, at 10 µM, stronger effect = lower value.
In test [9] the test system is Botulinum neurotoxin type F light chain protease (Clostridium botulinum). The test can be described thus: Clostridium botulinum type F light chain protease inhibitors, microsphere substrate cleavage, validation (AID 588459). To be noted: multiplex microsphere protease substrate cleavage assay, flow cytometry; at 10 µM; stronger effect = higher value.
For test [10], the target named is Botulinum neurotoxin type A (Clostridium botulinum) (UniProt P0DPI0). The test can be described thus: BoNT/A light chain protease inhibitors, biochemical, multiplex microsphere flow cytometry, validation set (AID 588460). To be noted: at 10 µM, stronger effect = higher value.
Sequence of Botulinum neurotoxin type A (Clostridium botulinum) (P0DPI0 whole entry, looked up): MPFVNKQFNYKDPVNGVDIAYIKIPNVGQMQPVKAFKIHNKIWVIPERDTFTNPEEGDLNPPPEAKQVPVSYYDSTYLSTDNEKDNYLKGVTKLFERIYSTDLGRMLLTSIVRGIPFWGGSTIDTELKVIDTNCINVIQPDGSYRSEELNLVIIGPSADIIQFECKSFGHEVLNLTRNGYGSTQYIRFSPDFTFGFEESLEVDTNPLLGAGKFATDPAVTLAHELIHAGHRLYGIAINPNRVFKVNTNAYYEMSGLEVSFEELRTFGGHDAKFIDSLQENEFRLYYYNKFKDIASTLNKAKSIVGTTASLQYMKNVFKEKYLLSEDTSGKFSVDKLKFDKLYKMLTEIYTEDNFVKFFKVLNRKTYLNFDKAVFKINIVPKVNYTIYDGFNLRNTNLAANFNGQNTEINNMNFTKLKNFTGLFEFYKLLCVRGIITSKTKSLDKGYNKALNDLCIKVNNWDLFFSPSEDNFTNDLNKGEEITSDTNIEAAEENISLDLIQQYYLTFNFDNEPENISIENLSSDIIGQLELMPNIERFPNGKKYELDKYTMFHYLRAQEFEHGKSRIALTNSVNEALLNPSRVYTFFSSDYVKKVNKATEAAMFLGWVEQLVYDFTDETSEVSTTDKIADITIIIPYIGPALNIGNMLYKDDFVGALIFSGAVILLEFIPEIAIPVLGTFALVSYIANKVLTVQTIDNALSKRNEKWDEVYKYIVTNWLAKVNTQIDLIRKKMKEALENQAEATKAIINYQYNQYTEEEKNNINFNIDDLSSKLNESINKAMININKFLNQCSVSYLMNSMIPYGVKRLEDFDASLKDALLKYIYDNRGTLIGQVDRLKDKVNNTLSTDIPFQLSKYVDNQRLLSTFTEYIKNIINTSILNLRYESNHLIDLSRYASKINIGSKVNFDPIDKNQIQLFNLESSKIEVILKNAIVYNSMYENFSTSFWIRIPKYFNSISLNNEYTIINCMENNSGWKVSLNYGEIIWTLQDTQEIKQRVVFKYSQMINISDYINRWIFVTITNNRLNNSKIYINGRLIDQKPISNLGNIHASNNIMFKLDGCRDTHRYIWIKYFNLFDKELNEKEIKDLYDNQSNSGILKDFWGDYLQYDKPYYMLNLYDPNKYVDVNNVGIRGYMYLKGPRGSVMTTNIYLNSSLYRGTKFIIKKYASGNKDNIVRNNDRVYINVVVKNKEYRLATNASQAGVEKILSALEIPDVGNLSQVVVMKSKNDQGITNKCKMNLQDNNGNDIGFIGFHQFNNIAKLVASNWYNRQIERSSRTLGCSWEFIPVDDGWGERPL
Test [11] addresses Lethal factor (Bacillus anthracis) (UniProt P15917). The experiment in a line: Bacillus anthracis lethal factor inhibition, microsphere flow cytometry protease assay, validation at 10 µM (AID 588461). To be noted: multiplex microsphere protease cleavage assay, stronger effect = higher value.
Test [12] is described as follows: Nile Red efflux blockade in pump-expressing yeast – validation compound set, multiplex, phenotypic, pilot screen (AID 588506;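 active means efflux inhibition above 0.42, the validation set average plus 4 SD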;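 further: Nile Red retained in cells so higher fluorescence means more efflux inhibition; 0 = negative control wells and 1 = enniatin B 25 µM full block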). To be noted: S. cerevisiae pump-expressing triplex, Nile Red efflux flow cytometry; at 10 µM; stronger effect = higher value.
The target of test [13] is ATP-binding cassette sub-family B member 6 (Homo sapiens) (UniProt Q9NP58). The experiment in a line: blockers of ABCB6-driven porphyrin uptake – K562-ABCB6 cells, flow cytometry, validation set, pilot screen (AID 588550;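 active means inhibition above the screen-wide mean plus 3 SD, about 51%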;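 further: 0% = DMSO wells and 100% = benzethonium chloride 70 µM positive control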). To be noted: K562-ABCB6 porphyrin accumulation, 1 h, at 10 µM, stronger effect = higher value.
Sequence of ATP-binding cassette sub-family B member 6 (Homo sapiens) (Q9NP58 whole entry, looked up): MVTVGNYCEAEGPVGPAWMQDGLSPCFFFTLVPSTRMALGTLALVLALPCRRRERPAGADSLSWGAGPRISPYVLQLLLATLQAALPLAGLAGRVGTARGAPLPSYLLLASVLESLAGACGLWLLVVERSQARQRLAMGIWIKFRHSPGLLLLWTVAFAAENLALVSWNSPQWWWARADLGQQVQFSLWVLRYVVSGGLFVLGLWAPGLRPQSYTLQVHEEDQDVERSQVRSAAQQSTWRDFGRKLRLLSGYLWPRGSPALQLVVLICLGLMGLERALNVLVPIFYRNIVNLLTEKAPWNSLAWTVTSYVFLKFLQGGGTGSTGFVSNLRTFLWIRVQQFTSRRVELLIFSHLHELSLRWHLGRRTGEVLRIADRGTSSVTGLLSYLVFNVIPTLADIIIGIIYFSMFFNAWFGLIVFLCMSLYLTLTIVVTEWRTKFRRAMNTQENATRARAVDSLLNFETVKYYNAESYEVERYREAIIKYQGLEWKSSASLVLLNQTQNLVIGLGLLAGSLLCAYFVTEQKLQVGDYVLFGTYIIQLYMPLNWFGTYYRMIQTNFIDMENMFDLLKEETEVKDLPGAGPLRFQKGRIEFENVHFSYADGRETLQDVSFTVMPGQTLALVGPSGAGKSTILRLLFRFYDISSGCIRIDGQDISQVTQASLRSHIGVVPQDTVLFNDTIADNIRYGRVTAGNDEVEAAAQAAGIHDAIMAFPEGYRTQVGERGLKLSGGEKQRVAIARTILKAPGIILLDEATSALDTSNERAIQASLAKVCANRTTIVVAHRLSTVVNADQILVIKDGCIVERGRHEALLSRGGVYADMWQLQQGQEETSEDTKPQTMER
A short description of test [14]: AML differentiation inducers, ER-HoxA9 marrow cells – cell-based, GFP/MAC1 double positive, flow cytometry, validation set, primary screen (AID 588685;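 active means differentiation response of at least 50%, scaled between solvent and reference control, from cells with both markers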;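 further: compound exposure lasts four days before antibody staining and flow analysis; 0% = DMSO wells and 100% = 5 µM fulvestrant positive control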). The settings on record: stronger effect = higher value.
Test [15] can be described thus: hit retest on RPL19A-GFP reporter strain – cell-based, S. cerevisiae, flow cytometry, cherry picks, mother/daughter gates, confirmation (AID 2270;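 active means GFP response below 50% of the DMSO control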). To be noted: 3 h, at 10 µM, stronger effect = lower value, 100 = same GFP as DMSO wells.
The nature of test [16]: yeast TOR pathway reporter LAP4-GFP change – cell-based, cherry picks, flow cytometry, mother/daughter gates, confirmation (AID 2271;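 active means GFP response above 150% of the DMSO control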;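 further: ratio of sample to DMSO plate mean so 100% equals DMSO level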). To be noted: S. cerevisiae LAP4-GFP strain, 3 h, at 10 µM, stronger effect = higher value.
The nature of test [17]: TOR pathway reporter MEP2-GFP, retest of hits – S. cerevisiae, flow cytometry GFP, cherry picks, confirmation (AID 2272;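 active means GFP response above 150% of the DMSO control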;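 further: ratio of well signal to plate DMSO mean so 100% equals DMSO level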). To be noted: S. cerevisiae MEP2-GFP strain, 3 h, at 10 µM, stronger effect = higher value.
A short description of test [18]: yeast AGP1-GFP fluorescence change, single-dose – cell-based, flow cytometry, S. cerevisiae, cherry picks, confirmation (AID 2273;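 active means GFP response above 150% of the DMSO level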;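 further: median GFP channel fluorescence over the whole cell population gate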). The settings on record: S. cerevisiae AGP1-GFP strain, 3 h, at 10 µM.
The nature of test [19]: TOR pathway CIT2 reporter hit retest – S. cerevisiae, GFP fusion, cherry picks, mother/daughter gates, confirmation (AID 2274;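 active means GFP response above 150% of the DMSO level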). The settings on record: S. cerevisiae CIT2-GFP strain, flow cytometry, 3 h, at 10 µM, stronger effect = higher value.
[20] abbreviates: measured here: mother cell gate.
The mark [21] stands for this setting: measured here: mother cell gate response.
[22] abbreviates: measured here: daughter cell gate.

Sequence of Beta-2 adrenergic receptor (Homo sapiens) (P07550 whole entry, looked up): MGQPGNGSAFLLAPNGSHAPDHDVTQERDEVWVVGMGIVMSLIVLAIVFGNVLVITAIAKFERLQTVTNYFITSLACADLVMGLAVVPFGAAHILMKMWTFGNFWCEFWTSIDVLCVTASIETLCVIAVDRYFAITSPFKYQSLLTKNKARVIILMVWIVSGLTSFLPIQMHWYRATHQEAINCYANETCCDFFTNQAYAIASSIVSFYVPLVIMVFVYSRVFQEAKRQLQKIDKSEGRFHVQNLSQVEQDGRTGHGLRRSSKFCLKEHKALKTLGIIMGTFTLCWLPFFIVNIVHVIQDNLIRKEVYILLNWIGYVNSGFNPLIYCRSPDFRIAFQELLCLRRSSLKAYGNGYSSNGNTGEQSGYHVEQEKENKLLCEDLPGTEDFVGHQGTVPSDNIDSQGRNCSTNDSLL
Sequence of Beta-adrenergic receptor kinase 1 (Homo sapiens) (P25098 whole entry, looked up): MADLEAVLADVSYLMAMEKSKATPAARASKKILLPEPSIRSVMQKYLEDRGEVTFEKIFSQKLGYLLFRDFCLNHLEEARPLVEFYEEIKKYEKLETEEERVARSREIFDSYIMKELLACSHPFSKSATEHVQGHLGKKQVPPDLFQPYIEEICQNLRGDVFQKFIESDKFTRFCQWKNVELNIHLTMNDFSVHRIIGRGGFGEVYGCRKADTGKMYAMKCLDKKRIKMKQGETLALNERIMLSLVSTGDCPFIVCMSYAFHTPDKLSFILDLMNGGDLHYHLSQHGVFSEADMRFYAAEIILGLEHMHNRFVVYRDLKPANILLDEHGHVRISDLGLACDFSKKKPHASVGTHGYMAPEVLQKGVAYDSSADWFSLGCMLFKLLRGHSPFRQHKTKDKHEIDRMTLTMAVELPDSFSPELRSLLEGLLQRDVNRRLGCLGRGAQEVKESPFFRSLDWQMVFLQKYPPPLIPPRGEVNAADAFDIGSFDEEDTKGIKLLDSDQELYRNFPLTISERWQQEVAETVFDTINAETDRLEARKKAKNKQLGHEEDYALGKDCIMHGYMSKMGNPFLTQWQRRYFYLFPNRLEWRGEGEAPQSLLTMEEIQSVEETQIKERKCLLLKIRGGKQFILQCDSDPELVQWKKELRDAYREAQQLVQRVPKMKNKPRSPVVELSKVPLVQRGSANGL
Sequence of Lethal factor (Bacillus anthracis) (P15917 whole entry, looked up): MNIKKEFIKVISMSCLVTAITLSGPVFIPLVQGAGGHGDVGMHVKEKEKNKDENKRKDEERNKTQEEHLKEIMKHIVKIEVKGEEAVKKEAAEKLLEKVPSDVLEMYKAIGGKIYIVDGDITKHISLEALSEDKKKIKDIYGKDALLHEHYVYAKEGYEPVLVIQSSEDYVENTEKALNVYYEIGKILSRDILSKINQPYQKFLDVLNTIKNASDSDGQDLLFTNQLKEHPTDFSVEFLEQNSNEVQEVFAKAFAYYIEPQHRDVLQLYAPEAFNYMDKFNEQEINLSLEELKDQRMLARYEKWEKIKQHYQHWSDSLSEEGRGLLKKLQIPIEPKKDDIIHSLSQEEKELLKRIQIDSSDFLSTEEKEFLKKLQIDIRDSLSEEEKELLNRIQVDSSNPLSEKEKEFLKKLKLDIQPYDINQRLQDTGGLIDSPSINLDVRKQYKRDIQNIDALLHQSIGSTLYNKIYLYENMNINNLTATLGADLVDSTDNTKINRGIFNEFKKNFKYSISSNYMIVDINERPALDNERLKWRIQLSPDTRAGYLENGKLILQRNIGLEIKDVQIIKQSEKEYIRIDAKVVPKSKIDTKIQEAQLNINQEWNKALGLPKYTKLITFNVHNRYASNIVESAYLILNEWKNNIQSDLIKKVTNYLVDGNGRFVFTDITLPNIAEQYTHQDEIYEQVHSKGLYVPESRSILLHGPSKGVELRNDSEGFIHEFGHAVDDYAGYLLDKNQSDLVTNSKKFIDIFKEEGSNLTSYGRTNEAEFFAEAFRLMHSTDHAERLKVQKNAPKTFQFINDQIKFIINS

`Clc1ccc(COC(Cn2ccnc2)c2ccc(Cl)cc2Cl)c(Cl)c1` (stereo not drawn): in test [1], the double positive events was 71.9%. The vesicle binding response in [1] was 306% (inactive). The inhibition (usually the relative decrease from the control value, in per cent) in [2] is -1.12% (inactive); in [6], -8.06% (inactive); in [9], 0.4% (inactive); in [10], -0.5% (inactive); in [11] it was -5.1% (inactive); in test [13], 5% (inactive). Further, the superoxide response (% of plate) in test [3] is 76.7% (inactive). In [4], the aptamer binding inhibition was 4% (inactive). The values for the response in [5] and in test [7] were -12.4% (inactive) and 75% (active), respectively. The binding (% of control) in test [8] was 104% (inactive). Further, the efflux inhibition (fraction of control) in test [12] is 0.33 (inactive). For the same molecule, the differentiation response in test [14] was -1.05% (inactive).

As for `Nc1ccc([As](=O)(O)O)cc1`, the double positive events in [1] turned out to be 53.2%. Further, in test [1], the vesicle binding response is 190% (inactive). Further, the inhibition in test [2] was 7.22% (inactive); in test [6], -9.89% (inactive); in test [9] it was -3.5% (inactive); in test [10] it was -1.7% (inactive); in test [11] it was 6.8% (inactive); in [13], 3% (inactive). The superoxide response (% of plate) in test [3] was 108% (inactive). Moreover, the aptamer binding inhibition in [4] was 2% (inactive). Besides, in test [7], the response was -3.63% (inactive). For the same molecule, the binding (% of control) in test [8] is 99.6% (inactive). In addition, in test [12], the efflux inhibition (fraction of control) is -0.35 (inactive). Further, the differentiation response in test [14] is -0.2% (inactive).

Take `O=C1NC(=S)N(c2ccccc2)C(=O)/C1=C/c1ccco1`: the GFP response vs DMSO in test [15] is 98.8% (inactive); in test [15] (setting [20]) it was 91.4%; in [17], 122% (inactive). Moreover, the GFP response relative to DMSO was 112% (inactive) in test [16], 116% in [16] (measured here: daughter cell gate response) and 111% in [16] (setting [21]). For the same molecule, the GFP response, % of DMSO in test [18] was 103% (inactive); in test [19], 84.8% (inactive); in [19] (setting [20]) it was 65.5%.

As to `CC1(C)OC(c2ccccc2)=C/C(=C/C=C2C(=O)NC(=S)NC2=O)O1`, the GFP response vs DMSO was 97.8% (inactive) in [15], 99.3% in [15] (setting [22]), 98.5% in test [15] (setting [20]) and 145% (inactive) in [17]. In addition, the GFP response relative to DMSO in test [16] is 203% (active); in test [16] (setting [21]), 160%. In addition, the GFP response, % of DMSO in [18] is 92.3% (inactive); in test [19], 119% (inactive); in test [19] (setting [22]), 121%; in test [19] (setting [20]), 117%.

Molecule `CCCC(C)(COC(N)=O)COC(=O)NC(C)C` (stereo not drawn) came in with a double positive events in test [1] of 64.3%. Besides, the vesicle binding response in test [1] is 111% (inactive). For the same molecule, the inhibition in test [2] was 23.6% (inactive); in test [6], -2.17% (inactive); in test [9], 0.5% (inactive); in test [10], 1.4% (inactive); in [11], 6.3% (inactive); in [13], 6% (inactive). In addition, the superoxide response (% of plate) in test [3] was 94.5% (inactive). Also, in test [4], the aptamer binding inhibition was 6% (inactive). For the same molecule, the results for the response in [5] and in [7] were -23.9% (inactive) and 9.22% (inactive), respectively. Moreover, in test [8], the binding (% of control) was 101% (inactive). The efflux inhibition (fraction of control) in test [12] is -0.13 (inactive). In test [14], the differentiation response was 44.3% (inactive).

For the molecule `CCCC(=O)OCC[N+](C)(C)C`, the double positive events in test [1] worked out at 63.6%. In addition, in test [1], the vesicle binding response was 145% (inactive). Moreover, the inhibition in test [2] is 14.2% (inactive); in test [6], 5.57% (inactive); in test [9], -3.8% (inactive); in [10], -2.9% (inactive); in [11], 1.4% (inactive); in test [13], 13% (inactive). In test [3], the superoxide response (% of plate) was 92.5% (inactive). In addition, the aptamer binding inhibition in test [4] was 4% (inactive). Also, the response in [5] is 9.88% (inactive); in [7], 5.81% (inactive). Also, the binding (% of control) in [8] is 108% (inactive). In addition, the efflux inhibition (fraction of control) in test [12] is -0.06 (inactive). In addition, in test [14], the differentiation response is 2.46% (inactive).
